This passage reports binding signal results from article PMC7862700, “An all-to-all approach to the identification of sequence-specific readers for epigenetic DNA modifications on cytosine”.

Common to all, as to test: DAPPL (digital affinity profiling via proximity ligation, sequencing); 10 mM Tris-HCl pH 7.5, 50 mM NaCl, 1 mM DTT, 4% glycerol, room temperature, 30 min; GST-TFs on glutathione beads, 16-mer random dsDNA library, 0.1% formaldehyde crosslink after washing; high values mean tight binding
What all share (settings): protein: recombinant; tags: N-terminal GST; dsDNA, one strand shown

One experiment addresses T1, ELK4 (Homo sapiens, UniProt P28324-2 1-405).
T1 sequence: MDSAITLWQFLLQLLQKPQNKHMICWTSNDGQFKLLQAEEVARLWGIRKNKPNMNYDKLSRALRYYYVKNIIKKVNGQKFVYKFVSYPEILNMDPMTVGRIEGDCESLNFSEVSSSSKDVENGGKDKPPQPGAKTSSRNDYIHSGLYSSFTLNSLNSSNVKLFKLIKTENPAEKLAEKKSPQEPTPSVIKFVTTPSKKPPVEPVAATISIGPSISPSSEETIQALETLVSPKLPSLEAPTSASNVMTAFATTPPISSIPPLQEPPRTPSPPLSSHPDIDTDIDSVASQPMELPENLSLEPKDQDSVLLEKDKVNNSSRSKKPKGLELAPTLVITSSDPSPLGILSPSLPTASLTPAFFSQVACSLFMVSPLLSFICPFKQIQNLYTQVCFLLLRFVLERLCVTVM
An outline of the steps:
(§1)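 Binding signal is defined as a hexamer's read frequency for one factor over its frequency for the tag-only sample. To obtain reads, GST-fused human transcription factors were expressed in yeast, captured on glutathione beads, barcoded with DNA and pooled with that sample. Pools met 200 nmole of a 16-mer random double-stranded DNA library in Tris/NaCl/DTT/glycerol buffer for 30 min at room temperature before washing, 0.1% formaldehyde crosslinking, proximity ligation (BsaI/T4 ligase, 1 h, 37 °C), PCR and Illumina NextSeq500 sequencing.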

The target of another experiment is T2, ETV2 (Homo sapiens, UniProt O00321 1-342).
T2 sequence: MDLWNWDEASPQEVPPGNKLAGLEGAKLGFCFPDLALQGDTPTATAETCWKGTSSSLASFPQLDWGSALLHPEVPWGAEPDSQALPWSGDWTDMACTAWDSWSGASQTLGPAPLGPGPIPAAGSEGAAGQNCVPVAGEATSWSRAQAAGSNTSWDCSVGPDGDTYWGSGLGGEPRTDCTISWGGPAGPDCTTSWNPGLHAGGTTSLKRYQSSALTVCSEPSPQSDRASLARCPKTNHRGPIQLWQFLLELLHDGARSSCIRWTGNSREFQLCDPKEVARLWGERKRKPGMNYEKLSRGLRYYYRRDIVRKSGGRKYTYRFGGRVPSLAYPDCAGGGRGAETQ
An outline of the steps:
as §1

Another experiment deals with T3, ELF3 (Homo sapiens, UniProt P78545 1-371).
T3 sequence: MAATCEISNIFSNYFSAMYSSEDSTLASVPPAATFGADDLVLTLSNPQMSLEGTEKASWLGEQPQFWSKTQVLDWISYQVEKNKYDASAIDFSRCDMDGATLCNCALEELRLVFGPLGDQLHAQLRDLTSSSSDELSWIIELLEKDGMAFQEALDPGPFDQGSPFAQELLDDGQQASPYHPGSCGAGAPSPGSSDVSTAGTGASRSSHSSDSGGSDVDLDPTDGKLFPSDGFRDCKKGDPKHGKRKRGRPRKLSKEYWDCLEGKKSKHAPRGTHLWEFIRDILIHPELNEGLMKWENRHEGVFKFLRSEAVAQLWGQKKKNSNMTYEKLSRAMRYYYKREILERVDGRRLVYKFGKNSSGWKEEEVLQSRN
An outline of the steps:
as §1

The target of another experiment is T4, ETV7 (Homo sapiens, UniProt Q9Y603 1-341).
T4 sequence: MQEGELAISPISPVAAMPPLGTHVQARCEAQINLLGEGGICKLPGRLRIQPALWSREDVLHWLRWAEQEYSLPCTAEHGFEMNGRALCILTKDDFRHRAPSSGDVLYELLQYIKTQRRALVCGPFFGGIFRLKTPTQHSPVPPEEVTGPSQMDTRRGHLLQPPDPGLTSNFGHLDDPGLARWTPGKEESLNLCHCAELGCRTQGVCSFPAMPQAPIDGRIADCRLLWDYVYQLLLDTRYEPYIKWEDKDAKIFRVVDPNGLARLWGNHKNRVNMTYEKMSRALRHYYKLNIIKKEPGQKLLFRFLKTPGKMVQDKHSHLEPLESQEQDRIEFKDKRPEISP
An outline of the steps: as §1

In a further experiment the target is CRX (Homo sapiens, UniProt O43186 1-299). The procedure, abridged: as §1
A further experiment deals with T5, SPDEF (Homo sapiens, UniProt O95238 1-335).
T5 sequence: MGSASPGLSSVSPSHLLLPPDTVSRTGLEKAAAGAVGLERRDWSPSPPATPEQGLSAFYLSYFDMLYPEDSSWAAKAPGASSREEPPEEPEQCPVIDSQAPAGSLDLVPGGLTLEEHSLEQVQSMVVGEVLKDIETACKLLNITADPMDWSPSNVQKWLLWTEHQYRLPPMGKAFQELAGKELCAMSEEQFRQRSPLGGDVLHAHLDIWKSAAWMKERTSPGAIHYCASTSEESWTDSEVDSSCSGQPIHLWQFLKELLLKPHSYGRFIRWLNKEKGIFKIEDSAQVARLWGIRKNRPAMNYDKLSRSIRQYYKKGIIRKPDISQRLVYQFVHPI
An outline of the steps: as §1

CRX, sequence (O43186 whole entry): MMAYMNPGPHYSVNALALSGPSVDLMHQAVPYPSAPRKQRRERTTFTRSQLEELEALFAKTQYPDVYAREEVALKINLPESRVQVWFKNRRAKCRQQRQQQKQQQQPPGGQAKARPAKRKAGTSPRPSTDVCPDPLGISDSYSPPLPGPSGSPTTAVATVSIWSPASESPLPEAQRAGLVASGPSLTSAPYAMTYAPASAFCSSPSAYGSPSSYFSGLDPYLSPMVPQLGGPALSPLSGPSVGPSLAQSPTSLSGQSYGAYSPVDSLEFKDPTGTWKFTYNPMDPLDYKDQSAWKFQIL

In the case of TGGGTA, the binding signal was 1.02 fold enrichment (6-mer frequency, TF over GST control) with ELK4; 1.14 fold enrichment (6-mer frequency, TF over GST control) in the experiment with ETV2; 1.1 fold enrichment (6-mer frequency, TF over GST control) with ELF3; 1.01 fold enrichment (6-mer frequency, TF over GST control) with ETV7.

Consider AGTGGT, for which the binding signal with ELK4 is 1.1 fold enrichment (6-mer frequency, TF over GST control); with ELF3, 1.01 fold enrichment (6-mer frequency, TF over GST control); with ETV7, 1.14 fold enrichment (6-mer frequency, TF over GST control).

AGTGCC: the binding signal is 1.08 fold enrichment (6-mer frequency, TF over GST control) with ETV2 and 1.05 fold enrichment (6-mer frequency, TF over GST control) with ETV7.

With ATAGCG, the binding signal with ELF3 is 1.11 fold enrichment (6-mer frequency, TF over GST control).

On to ATTGGC, for which the binding signal with ELK4 was 1.06 fold enrichment (6-mer frequency, TF over GST control); in the experiment with ETV2, 1.1 fold enrichment (6-mer frequency, TF over GST control); with ELF3, 1.24 fold enrichment (6-mer frequency, TF over GST control); with CRX, 1.07 fold enrichment (6-mer frequency, TF over GST control); with SPDEF it was 1.12 fold enrichment (6-mer frequency, TF over GST control); with ETV7, 1.04 fold enrichment (6-mer frequency, TF over GST control).

For ATGGCG, the binding signal in the experiment with ELF3 is 1.03 fold enrichment (6-mer frequency, TF over GST control); with SPDEF, 1.02 fold enrichment (6-mer frequency, TF over GST control); in the experiment with ETV7, 1.01 fold enrichment (6-mer frequency, TF over GST control).

Turning to ACGGTT, the binding signal with ETV2 was 1.16 fold enrichment (6-mer frequency, TF over GST control); with SPDEF, 1.04 fold enrichment (6-mer frequency, TF over GST control); with ETV7 it was 1.04 fold enrichment (6-mer frequency, TF over GST control).

On to GCAACC, for which the binding signal with SPDEF is 1.13 fold enrichment (6-mer frequency, TF over GST control); with ETV7 it was 1.01 fold enrichment (6-mer frequency, TF over GST control).

CAACCG: the binding signal in the experiment with ETV2 is 1.08 fold enrichment (6-mer frequency, TF over GST control); with ELF3 it was 1.08 fold enrichment (6-mer frequency, TF over GST control); with SPDEF it was 1.15 fold enrichment (6-mer frequency, TF over GST control).

As for TGGTGG, the binding signal with ELK4 was 1.04 fold enrichment (6-mer frequency, TF over GST control); with ETV2, 1.03 fold enrichment (6-mer frequency, TF over GST control); with SPDEF, 1.02 fold enrichment (6-mer frequency, TF over GST control); in the experiment with ETV7, 1.09 fold enrichment (6-mer frequency, TF over GST control).

As to AGTAAC, the binding signal with ETV2 is 1.05 fold enrichment (6-mer frequency, TF over GST control).

Take TGCCGG: the binding signal with ELF3 was 1.11 fold enrichment (6-mer frequency, TF over GST control); with SPDEF, 1.21 fold enrichment (6-mer frequency, TF over GST control).

As to CGGATC, the binding signal with ETV2 was 1.03 fold enrichment (6-mer frequency, TF over GST control); with CRX, 1.21 fold enrichment (6-mer frequency, TF over GST control); with SPDEF, 1.67 fold enrichment (6-mer frequency, TF over GST control).

As for TCATAC, the binding signal with ELK4 was 1.07 fold enrichment (6-mer frequency, TF over GST control); with ETV2, 1.15 fold enrichment (6-mer frequency, TF over GST control); in the experiment with ELF3, 1.08 fold enrichment (6-mer frequency, TF over GST control); in the experiment with CRX, 1.02 fold enrichment (6-mer frequency, TF over GST control); in the experiment with SPDEF, 1.05 fold enrichment (6-mer frequency, TF over GST control); with ETV7, 1.09 fold enrichment (6-mer frequency, TF over GST control).

Turning to ACCGCA, the binding signal with ELK4 was 1.05 fold enrichment (6-mer frequency, TF over GST control); with ETV2, 1.3 fold enrichment (6-mer frequency, TF over GST control); with ELF3, 1.29 fold enrichment (6-mer frequency, TF over GST control); with CRX it was 1.01 fold enrichment (6-mer frequency, TF over GST control); in the experiment with SPDEF, 1.13 fold enrichment (6-mer frequency, TF over GST control); with ETV7 it was 1.12 fold enrichment (6-mer frequency, TF over GST control).

In the case of GTCCTG, the binding signal with ETV2 was 1.29 fold enrichment (6-mer frequency, TF over GST control); with ELF3 it was 1.07 fold enrichment (6-mer frequency, TF over GST control); in the experiment with SPDEF it was 1.34 fold enrichment (6-mer frequency, TF over GST control); with ETV7, 1.26 fold enrichment (6-mer frequency, TF over GST control).

Take GGTATG: the binding signal is 1.09 fold enrichment (6-mer frequency, TF over GST control) with ELK4; 1.05 fold enrichment (6-mer frequency, TF over GST control) with ETV2; 1.02 fold enrichment (6-mer frequency, TF over GST control) with SPDEF; 1.01 fold enrichment (6-mer frequency, TF over GST control) with ETV7.

In the case of CATTGT, the binding signal with ELK4 was 1.17 fold enrichment (6-mer frequency, TF over GST control); with ETV2, 1.11 fold enrichment (6-mer frequency, TF over GST control); with ELF3 it was 1.02 fold enrichment (6-mer frequency, TF over GST control); with SPDEF it was 1.11 fold enrichment (6-mer frequency, TF over GST control); in the experiment with ETV7, 1.11 fold enrichment (6-mer frequency, TF over GST control).

Take TACCCC: the binding signal in the experiment with ELK4 was 1.19 fold enrichment (6-mer frequency, TF over GST control); in the experiment with ETV2, 1.19 fold enrichment (6-mer frequency, TF over GST control); in the experiment with ELF3, 1.04 fold enrichment (6-mer frequency, TF over GST control); with CRX it was 1.03 fold enrichment (6-mer frequency, TF over GST control); with SPDEF, 1.02 fold enrichment (6-mer frequency, TF over GST control); in the experiment with ETV7, 1.1 fold enrichment (6-mer frequency, TF over GST control).

For the sequence GCTATC, the binding signal with ELK4 is 1.13 fold enrichment (6-mer frequency, TF over GST control); in the experiment with ETV2 it was 1.04 fold enrichment (6-mer frequency, TF over GST control); in the experiment with ELF3, 1.04 fold enrichment (6-mer frequency, TF over GST control); with SPDEF, 1.11 fold enrichment (6-mer frequency, TF over GST control); with ETV7 it was 1.18 fold enrichment (6-mer frequency, TF over GST control).

As for GCTTGT, the binding signal was 1.03 fold enrichment (6-mer frequency, TF over GST control) with ETV2; 1.09 fold enrichment (6-mer frequency, TF over GST control) with ELF3; 1.09 fold enrichment (6-mer frequency, TF over GST control) with ETV7.

In the case of CCCGGT, the binding signal is 1.13 fold enrichment (6-mer frequency, TF over GST control) with ELK4; 1.06 fold enrichment (6-mer frequency, TF over GST control) with ELF3; 1.11 fold enrichment (6-mer frequency, TF over GST control) with SPDEF; 1.01 fold enrichment (6-mer frequency, TF over GST control) in the experiment with ETV7.

On to GTTGCG, for which the binding signal in the experiment with ELK4 is 1.01 fold enrichment (6-mer frequency, TF over GST control); with ETV2 it was 1.03 fold enrichment (6-mer frequency, TF over GST control); in the experiment with ETV7, 1.04 fold enrichment (6-mer frequency, TF over GST control).

Take GTTATA: the binding signal is 1.13 fold enrichment (6-mer frequency, TF over GST control) in the experiment with ELF3; 1.08 fold enrichment (6-mer frequency, TF over GST control) in the experiment with CRX; 1.03 fold enrichment (6-mer frequency, TF over GST control) in the experiment with SPDEF; 1.05 fold enrichment (6-mer frequency, TF over GST control) in the experiment with ETV7.

Regarding TGATAC, the binding signal in the experiment with ELK4 is 1.29 fold enrichment (6-mer frequency, TF over GST control); with ELF3 it was 1.16 fold enrichment (6-mer frequency, TF over GST control); with CRX, 1.1 fold enrichment (6-mer frequency, TF over GST control); with SPDEF, 1.17 fold enrichment (6-mer frequency, TF over GST control).

Turning to CACATG, the binding signal with ELK4 is 1.23 fold enrichment (6-mer frequency, TF over GST control); in the experiment with ETV2 it was 1.12 fold enrichment (6-mer frequency, TF over GST control); with ELF3 it was 1.04 fold enrichment (6-mer frequency, TF over GST control); in the experiment with ETV7, 1.03 fold enrichment (6-mer frequency, TF over GST control).

TTGTCA: the binding signal is 1.21 fold enrichment (6-mer frequency, TF over GST control) in the experiment with ELK4; 1.02 fold enrichment (6-mer frequency, TF over GST control) with ETV2; 1.06 fold enrichment (6-mer frequency, TF over GST control) with SPDEF; 1.2 fold enrichment (6-mer frequency, TF over GST control) with ETV7.

Regarding GTTGTT, the binding signal in the experiment with ELK4 is 1.33 fold enrichment (6-mer frequency, TF over GST control); with ELF3 it was 1.13 fold enrichment (6-mer frequency, TF over GST control); in the experiment with SPDEF, 1.12 fold enrichment (6-mer frequency, TF over GST control); with ETV7 it was 1.25 fold enrichment (6-mer frequency, TF over GST control).
